From PubChem BioAssay (NCATS)
Several values for one entry are separate records, joined by “and”; a condition that tells them apart may be missing. Equal values may be shown once. Inconclusive results are not listed. Activity calls are given as the source filed them. Unless noted, calls come from the whole dose curve; as a rule, active = well fitted curve in the direction sought with a large enough effect; inconclusive = small, poorly fitted or top-dose-only effect, or another doubt; inactive = no such curve, though single readings can be large; an effect the other way counts as inactive or inconclusive.

Key:
[1] = Cell Viability - MRC5 (AID 434; calls by dose curve;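 note: potency is the fitted concentration of half-maximal effect; cells exposed to compound for 40 hours at 37 °C; potency reflects cytotoxicity seen as loss of intracellular ATP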); settings: MRC5 lung fibroblast viability, qHTS
How it was run: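 MRC5 normal human lung fibroblasts (1500/well) were treated with compounds for 40 hr at 37 °C in complete medium, and viable cells were measured as intracellular ATP by CellTiter-Glo luminescence. AC50 came from Hill fits, normalized to DMSO and 100 uM tamoxifen.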

[2] = target: Mitogen-activated protein kinase 10 (Mus musculus) (UniProt Q61831); assay: JNK3 AlphaScreen Assay (AID 530; active = well fitted curve in either direction with a large enough effect, not every such curve was filed as active;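 note: kinase came from lysate of stimulated human HepG2 cells; signal reports phosphorylation of biotinylated GST-cJun 1-79 at Ser73 with 10 µM ATP; % is set by controls: 0 for no effect and ±100 for the full control effect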); settings: JNK3 lysate, c-Jun phosphorylation; series mostly up to 57.1 µM
How it was run: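 Inhibitors reduce antibody binding to phosphorylated biotin-cJun, lowering AlphaScreen luminescence. Lysates from HepG2 cells pre-activated by IL-1beta plus TNF-alpha supplied JNK3; compounds were titrated.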

[3] = Cell Viability - HUV-EC-C (AID 542); settings: HUV-EC-C endothelial cell viability, qHTS; series mostly up to 92.2 µM;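 note: cells exposed to compound for 40 hours; % is set by controls: 0 for no effect and ±100 for the full control effect; nearly all actives have a fitted effect of over 35% in size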
How it was run: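 qHTS cytotoxicity: HUV-EC-C, 1000 cells/well, 5 hr settle, compound 40 hr 37 °C, CellTiter-Glo, luminescence. AC50 via Hill equation.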

[4] = Cellular Toxicity (caspase-3) H-4-II-E (AID 663); settings: H-4-II-E rat hepatoma; Potency: caspase-3 activation; series mostly up to 92.2 µM;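 note: cells exposed to compound for 16 hr before readout; 0% = DMSO basal and 100% = 100 µM tamoxifen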
How it was run: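 Luminescence from caspase-cleaved aminoluciferin substrate, read 20 min after reagent addition, reports caspase 3/7 activation in rat H-4-II-E cells after 16 hr compound exposure. Normalized to DMSO (basal) and 100 uM tamoxifen (100%); AC50 from Hill fits.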

[5] = MultiTox-Fluor Cytotoxicity Assay - LYMP1-002 - Live Cells (AID 955); settings: LYMP1-002 lymphoblastoid live-cell protease fluorescence viability; series mostly up to 46.1 µM; note: % is set by controls: 0 for no effect and ±100 for the full control effect
How it was run: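 Read-out is live-cell protease activity (cell-permeant GF-AFC substrate, fluorescence Ex/Em=405/510), where a decrease indicates acute toxicity. Human lymphoblastoid cells were treated 16 hours at 37 C in a concentration series, and AC50 values came from standard Hill modelling.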

[6] = MultiTox-Fluor Cytotoxicity Assay - LYMP1-003 - Live Cells (AID 962); settings: LYMP1-003 lymphoblastoid cells, MultiTox-Fluor live-cell protease fluorescence; series mostly up to 92.2 µM;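 note: 0% = DMSO only and full loss = 92 µM tetraoctylammonium bromide; cytotoxic hits lower the live-cell protease signal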
How it was run: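 qHTS, 1536-well; 2500 cells/well LYMP1-003; 5 hr 37 C settle; cpd 16 hr 37 C; MultiTox-Fluor reagent 60 min RT; live-cell protease fluor. 405/510; Hill-fit AC50; tetraoctylammonium bromide pos. ctrl.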

[7] = Cell Viability - LYMP1-003 - Assay at 40 hr (AID 964); settings: LYMP1-003 lymphoblastoid viability; series mostly up to 92.2 µM; note: % is set by controls: 0 for no effect and ±100 for the full control effect; nearly all actives have a fitted effect of over 60% in size
How it was run: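 Cells were seeded at 2500 per well and incubated 5 hr at 37 C. Compounds were added across a concentration series and left 40 hr at 37 C. CellTiter-Glo was added for 30 min at room temperature before luminescence reading.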

[8] = Cell Viability - LYMP2-009 (AID 968); settings: LYMP2-009 lymphoblastoid cell viability; series mostly up to 92.2 µM;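 note: 0% = DMSO alone and the full-kill end = tetraoctylammonium bromide at 92 µM; nearly all actives have a fitted effect of over 55% in size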
[9] = Cell Viability - LYMP2-011 (AID 969); settings: LYMP2-011 lymphoblastoid cells viability; series mostly up to 92.2 µM;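 note: 0% = DMSO only and full inhibition = 92 µM tetraoctylammonium bromide; nearly all actives have a fitted effect of over 60% in size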
How it was run: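 2500 cells/well, 5 hr 37 C; compound added, 24 hr 37 C; CellTiter-Glo 30 min RT; luminescence. qHTS concentration-response, Hill-equation AC50. Tetraoctylammonium bromide positive control.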

[10] = Cell Viability - LYMP2-017 (AID 972); settings: LYMP2-017 lymphoblastoid cell viability; series mostly up to 92.2 µM; note: % is set by controls: 0 for no effect and ±100 for the full control effect; nearly all actives have a fitted effect of over 55% in size
How it was run: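 2500 cells/well, 5 h 37 C; cpd 24 h 37 C in complete medium; CellTiter-Glo, 30 min RT; luminescence (ATP). AC50 via Hill fit, qHTS.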

[11] = Cell Viability - LYMP2-021 (AID 974); settings: LYMP2-021 lymphoblastoid cells viability; series mostly up to 92.2 µM;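 note: compound exposure lasts 24 hours at 37 °C; % is set by controls: 0 for no effect and ±100 for the full control effect; nearly all actives have a fitted effect of over 55% in size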
How it was run: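 Plate 2500 lymphoblastoid cells per well and incubate 5 hr at 37 C. Add compounds over a concentration range and incubate 24 hr at 37 C. Add CellTiter-Glo, wait 30 min at room temperature, read luminescence.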

[12] = Cell Viability - LYMP2-025 (AID 976); settings: LYMP2-025 lymphoblastoid cell viability; series mostly up to 92.2 µM;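 note: plate controls were DMSO only for no effect and tetraoctylammonium bromide control for full effect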
How it was run: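 Seed 2500 LYMP2-025 cells/well; 5 hr at 37 C; add compound; 24 hr at 37 C; add CellTiter-Glo; 30 min RT; read luminescence. AC50 from Hill-modelled concentration-response.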

[13] = Cell Viability - LYMP2-007 (AID 979); settings: LYMP2-007 lymphoblastoid cell viability; series mostly up to 92.2 µM;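 note: cells exposed to compound for 24 h before reading; 0% = DMSO only and the negative end = 92 µM tetraoctylammonium bromide; nearly all actives have a fitted effect of over 60% in size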
How it was run: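 Luminescent ATP signal (CellTiter-Glo) serves as the viability read-out after 24 hr compound treatment of lymphoblastoid cells in complete medium at 37 C. Concentration-response data were fitted to the Hill equation to give AC50 values.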

[14] = Cell Viability - LYMP2-018 (AID 985); settings: LYMP2-018 lymphoblastoid cells, viability (qHTS); series mostly up to 92.2 µM;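 note: compound exposure lasted 24 hr at 37 °C; plate controls were DMSO only for no effect and tetraoctylammonium bromide at 92 µM for full effect; nearly all actives have a fitted effect of over 50% in size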
How it was run: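 Luminescent ATP signal (CellTiter-Glo, read after 30 min at room temperature) reports viable cells after 24 hr compound treatment at 37 C. Concentration-response data were fitted to the standard Hill equation for AC50.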

[15] = Cell Viability - LYMP2-024 (AID 988); settings: LYMP2-024 lymphoblastoid cell viability; series mostly up to 92.2 µM;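 note: plate controls were DMSO only for no effect and 92 µM tetraoctylammonium bromide for full effect; nearly all actives have a fitted effect of over 60% in size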
How it was run: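 Steps: seed 2500 cells/well, 5 hr 37 C; add compound, 24 hr 37 C; add CellTiter-Glo, 30 min room temperature; read luminescence. AC50 derived by Hill modelling of concentration-dependent ATP loss.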

[16] = qHTS assay for small molecule activators of the nuclear factor-kappa B (NF-kB) signaling pathway (AID 651749; active = well fitted activation curve with a large enough effect in the signal ratio; the % refers to the signal ratio; note: % of control where 0% means no effect); settings: NF-kB-bla ME-180 cells, beta-lactamase FRET ratio, 16 h; active compounds read high
How it was run: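 Screening used 2,000 ME-180 reporter cells per well exposed to pinned compound (23 nL) or DMSO; after 16 hr at 37C, beta-lactamase expression under NF-kB control was assessed through FRET.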

[17] = qHTS assay for small molecule antagonists of the retinoid-related orphan receptor gamma (ROR-gamma) signaling pathway - cell viability counter screen (AID 720652; active = well fitted curve in the direction sought with a large enough effect in the repeat runs; an effect the other way counts as inactive or inconclusive;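 note: compound exposure lasted 16 hr before ATP read; % is set by controls: 0 for no effect and ±100 for the full control effect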); settings: RORgamma reporter cell line viability counter screen; series mostly up to 92.2 µM
How it was run: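 Luminescence from CellTiter-Glo after 30 min at room temperature reported cellular ATP as the cytotoxicity measure. Cells were the CHO reporter line with doxycycline-induced ROR-gamma expression, exposed to compound for 16 hr at 37 C.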

[18] = target: Nuclear receptor subfamily 1 group I member 2 (Rattus norvegicus) (UniProt Q9R1A7); assay: qHTS assay for small molecule activators of the rat pregnane X receptor (rPXR) signaling pathway (AID 651751; call rule not given here; note: 0% is about no effect); settings: rPXR reporter cells, luciferase (One-Glo), 24 h
[19] = qHTS assay for small molecule activators of the human pregnane X receptor (PXR) signaling pathway (AID 720659; call rule not given here; note: 0% is about no effect); settings: DPX-2 HepG2 CYP3A4-luciferase, 24 h; series mostly up to 92.3 µM
[20] = Cell Viability - LYMP2-006 (AID 978); settings: LYMP2-006 lymphoblastoid cell viability, qHTS; series mostly up to 92.2 µM
How it was run: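 Human lymphoblastoid cells, 2500 per well, were preincubated 5 hr at 37 C, then exposed to compounds for 24 hr at 37 C in complete medium. Viability was read as intracellular ATP by CellTiter-Glo luminescence; AC50 from Hill-equation fits of qHTS concentration-response data.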

Chain of Nuclear receptor subfamily 1 group I member 2 (Rattus norvegicus) (Q9R1A7 whole entry, looked up): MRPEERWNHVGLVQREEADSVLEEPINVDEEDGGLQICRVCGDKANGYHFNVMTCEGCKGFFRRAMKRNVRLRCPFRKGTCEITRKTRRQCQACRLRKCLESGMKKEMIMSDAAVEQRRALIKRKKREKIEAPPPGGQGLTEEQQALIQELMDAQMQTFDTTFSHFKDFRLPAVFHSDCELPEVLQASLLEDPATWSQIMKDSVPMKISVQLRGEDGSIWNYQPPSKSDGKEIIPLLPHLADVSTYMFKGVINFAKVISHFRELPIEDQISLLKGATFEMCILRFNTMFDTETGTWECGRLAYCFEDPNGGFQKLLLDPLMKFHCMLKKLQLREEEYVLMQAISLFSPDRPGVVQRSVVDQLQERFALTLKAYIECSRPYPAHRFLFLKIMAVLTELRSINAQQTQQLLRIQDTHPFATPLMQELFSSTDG

COC(C)(C)C
inactive: Potency [1] > 92 µM | Potency [2] | Potency [3] | Potency [4] | outcome [5] | outcome [6] | Potency [7] | Potency [8] | Potency [9] | Potency [10] | Potency [11] | Potency [12] | Potency [13] | Potency [14] | Potency [15] | activation [16] 1.85% | Potency [17] | max response [18] 3.77% | outcome [19]

Nc1c(Br)cc([N+](=O)[O-])cc1[N+](=O)[O-]
inactive: Potency [1] > 92 µM | Potency [2] | Potency [3] | Potency [4] | outcome [5] | outcome [6] | Potency [8] | Potency [9] | Potency [10] | Potency [12] | Potency [20] | Potency [13] | Potency [14] | activation [16] -0.945% | Potency [17] | max response [18] 14.9% | outcome [19]

Cc1coc2c1CCC(C)C2 (stereo unspecified)
inactive: Potency [1] > 92 µM | Potency [2] | Potency [3] | Potency [4] | outcome [5] | outcome [6] | Potency [7] | Potency [8] | Potency [9] | Potency [10] | Potency [12] | Potency [20] | Potency [13] | Potency [14] | Potency [15] | activation [16] -0.0074% | Potency [17]

C=CC=O
inactive: Potency [3] | Potency [4] | outcome [5] | outcome [6] | Potency [9] | Potency [10] | Potency [11] | Potency [12] | Potency [20] | Potency [13] | Potency [14] | activation [16] -0.542% | Potency [17] | max response [18] 1.01% | outcome [19]

CCCN(CCC)c1c([N+](=O)[O-])cc(C(F)(F)F)cc1[N+](=O)[O-]
inactive: Potency [1] > 92 µM | Potency [3] | Potency [4] | outcome [6] | Potency [7] | Potency [8] | Potency [9] | Potency [11] | Potency [20] | Potency [13] | Potency [14] | Potency [15] | activation [16] -3.66% and -3.44% | Potency [17]

C(CCOCC1CO1)COCC1CO1 (stereo unspecified)
inactive: Potency [1] > 92 µM | Potency [2] | Potency [4] | outcome [5] | Potency [9] | Potency [10] | Potency [11] | Potency [20] | activation [16] 0.765% | Potency [17] | max response [18] 2.78% | outcome [19]

CSSC
inactive: Potency [1] > 92 µM | Potency [3] | outcome [5] | outcome [6] | Potency [8] | Potency [9] | Potency [10] | Potency [11] | Potency [12] | Potency [20] | Potency [13] | Potency [14] | Potency [15] | Potency [17] | max response [18] -2.6% | outcome [19]

ClC(Cl)Br
inactive: Potency [1] > 92 µM | Potency [3] | outcome [5] | outcome [6] | Potency [7] | Potency [8] | Potency [9] | Potency [10] | Potency [13] | Potency [14] | Potency [15] | activation [16] -1.16% | Potency [17] | max response [18] -4.5% | outcome [19]

O=C(O)C(Br)Br
inactive: Potency [1] > 92 µM | Potency [2] | Potency [3] | Potency [4] | outcome [5] | outcome [6] | Potency [7] | Potency [8] | Potency [9] | Potency [11] | Potency [12] | Potency [20] | Potency [13] | activation [16] -1.25% | Potency [17] | max response [18] 1.77% | outcome [19]

CCOP(=O)(OCC)OCC
inactive: Potency [2] | Potency [3] | Potency [4] | outcome [5] | outcome [6] | Potency [7] | Potency [8] | Potency [9] | Potency [10] | Potency [11] | Potency [12] | Potency [20] | Potency [13] | Potency [15] | Potency [17] | max response [18] 0.98% and -0.959% | outcome [19]

O=[N+]([O-])c1ccccc1CCl
inactive: Potency [3] | Potency [4] | outcome [5] | outcome [6] | Potency [12] | Potency [15] | activation [16] 0.905% | max response [18] 5.58% | outcome [19]

Cc1cc(C)cc(OP(=O)(Oc2cc(C)cc(C)c2)Oc2cc(C)cc(C)c2)c1
inactive: Potency [1] > 92 µM | Potency [3] | outcome [5] | outcome [6] | Potency [7] | Potency [8] | Potency [9] | Potency [10] | Potency [11] | Potency [20] | Potency [13] | Potency [14] | Potency [15]

COC(=O)Nc1cccc(OC(=O)Nc2cccc(C)c2)c1
inactive: Potency [1] > 92 µM | Potency [2] | Potency [3] | outcome [6] | Potency [7] | Potency [8] | Potency [9] | Potency [10] | Potency [11] | Potency [12] | Potency [20] | Potency [13] | Potency [14] | Potency [15] | activation [16] -1.26% | Potency [17]

C=CC(=O)OC
inactive: Potency [2] | Potency [3] | Potency [4] | outcome [5] | Potency [7] | Potency [8] | Potency [9] | Potency [10] | Potency [12] | Potency [20] | Potency [13] | Potency [14] | Potency [15] | activation [16] -0.11% | Potency [17] | max response [18] 0.297% | outcome [19]

Oc1cccc(Cl)c1Cl
inactive: Potency [1] > 92 µM | Potency [2] | Potency [3] | Potency [4] | outcome [5] | outcome [6] | Potency [7] | Potency [8] | Potency [9] | Potency [10] | Potency [11] | Potency [12] | Potency [20] | Potency [14] | Potency [15] | Potency [17] | max response [18] -2.09% | outcome [19]

Cc1cc(N=Nc2ccccc2C)ccc1N
inactive: Potency [1] > 92 µM | Potency [3] | Potency [4] | outcome [6] | Potency [8] | Potency [9] | Potency [10] | Potency [11] | Potency [12] | Potency [20] | Potency [13] | Potency [14] | Potency [15] | activation [16] -0.0756% and -0.721%
